# Measured values from the supplement of paper PMC6411743.
# ± gives the standard deviation of the averaged measurements. The full data set covers some 6,200 targets. This sample favours those with the largest changes.
# Compound: Nc1ncnc2c1ncn2[C@@H]1O[C@H](COP(=O)(O)OP(=O)(O)NP(=O)(O)O)[C@@H](O)[C@H]1O [adenylyl imidodiphosphate]
# Experiment: NP40-soluble protein abundance relative to vehicle (solubility fold change) (ratio); higher = more soluble protein in presence of AMP-PNP
# Procedure, shortened: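 Eight concentrations, 0.1 to 10 mM, were tested on Jurkat crude lysate for 10 min at room temperature and then 3 min at 37 °C, in three independent experiments. The lysate was solubilised with 0.8% NP40 and benzonase, ultracentrifuged, and the supernatant TMT-labelled for LC-MS/MS. Each value is the fold change against the detergent-processed vehicle in its own replicate, from vsn-normalised intensities.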
# Chain of UniProt O75436 (O75436 whole entry): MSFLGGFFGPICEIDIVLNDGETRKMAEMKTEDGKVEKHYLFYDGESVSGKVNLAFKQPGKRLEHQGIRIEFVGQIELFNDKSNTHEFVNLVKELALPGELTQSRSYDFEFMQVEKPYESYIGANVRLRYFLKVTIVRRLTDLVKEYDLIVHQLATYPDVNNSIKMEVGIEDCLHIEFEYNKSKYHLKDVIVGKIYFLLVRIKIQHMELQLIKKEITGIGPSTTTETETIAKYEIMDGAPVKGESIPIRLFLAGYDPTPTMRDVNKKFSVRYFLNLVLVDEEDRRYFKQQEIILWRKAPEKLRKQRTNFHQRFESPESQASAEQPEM
# Chain of UniProt O75683 (O75683 whole entry): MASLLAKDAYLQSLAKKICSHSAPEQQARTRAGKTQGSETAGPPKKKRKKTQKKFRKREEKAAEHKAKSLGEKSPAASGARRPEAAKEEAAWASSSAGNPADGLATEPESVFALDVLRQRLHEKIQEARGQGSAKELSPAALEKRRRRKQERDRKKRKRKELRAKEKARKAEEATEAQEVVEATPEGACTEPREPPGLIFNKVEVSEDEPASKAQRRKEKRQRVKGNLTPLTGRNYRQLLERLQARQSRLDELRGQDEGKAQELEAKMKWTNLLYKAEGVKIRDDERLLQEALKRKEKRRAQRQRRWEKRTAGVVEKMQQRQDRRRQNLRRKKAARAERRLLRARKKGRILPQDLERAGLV
# Chain of UniProt O75367 (O75367 whole entry): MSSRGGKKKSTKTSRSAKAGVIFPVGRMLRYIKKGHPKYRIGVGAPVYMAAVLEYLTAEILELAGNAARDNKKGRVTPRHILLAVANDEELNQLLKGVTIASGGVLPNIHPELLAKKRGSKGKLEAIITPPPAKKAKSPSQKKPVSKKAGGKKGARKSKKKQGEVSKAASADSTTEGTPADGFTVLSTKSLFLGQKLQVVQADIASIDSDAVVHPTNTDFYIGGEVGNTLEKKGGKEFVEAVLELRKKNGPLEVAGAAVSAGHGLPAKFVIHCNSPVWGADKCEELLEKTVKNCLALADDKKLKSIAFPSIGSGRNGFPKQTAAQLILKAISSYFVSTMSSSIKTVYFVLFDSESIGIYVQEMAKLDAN
# Chain of UniProt P54619 (P54619 whole entry): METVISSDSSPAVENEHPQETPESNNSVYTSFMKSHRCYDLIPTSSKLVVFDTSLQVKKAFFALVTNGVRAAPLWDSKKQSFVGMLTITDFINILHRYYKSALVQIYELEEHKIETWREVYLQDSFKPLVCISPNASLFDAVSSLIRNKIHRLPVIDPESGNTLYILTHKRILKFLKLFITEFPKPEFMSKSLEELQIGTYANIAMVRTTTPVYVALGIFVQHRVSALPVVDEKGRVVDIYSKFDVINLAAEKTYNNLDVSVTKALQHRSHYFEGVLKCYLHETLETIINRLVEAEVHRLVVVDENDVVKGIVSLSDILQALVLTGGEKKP
# Chain of UniProt P62318 (P62318 whole entry): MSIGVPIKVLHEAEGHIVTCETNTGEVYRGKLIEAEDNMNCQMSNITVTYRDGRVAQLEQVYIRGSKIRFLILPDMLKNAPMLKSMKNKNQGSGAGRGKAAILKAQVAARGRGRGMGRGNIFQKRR
# Chain of UniProt P16403 (P16403 whole entry): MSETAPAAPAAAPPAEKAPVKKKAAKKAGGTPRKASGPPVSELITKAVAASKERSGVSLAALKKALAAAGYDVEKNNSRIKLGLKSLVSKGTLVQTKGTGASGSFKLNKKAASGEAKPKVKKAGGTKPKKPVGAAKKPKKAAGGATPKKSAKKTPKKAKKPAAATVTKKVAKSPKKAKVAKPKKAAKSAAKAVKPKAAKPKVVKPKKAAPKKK
# Chain of UniProt P18433 (P18433 whole entry, looked up): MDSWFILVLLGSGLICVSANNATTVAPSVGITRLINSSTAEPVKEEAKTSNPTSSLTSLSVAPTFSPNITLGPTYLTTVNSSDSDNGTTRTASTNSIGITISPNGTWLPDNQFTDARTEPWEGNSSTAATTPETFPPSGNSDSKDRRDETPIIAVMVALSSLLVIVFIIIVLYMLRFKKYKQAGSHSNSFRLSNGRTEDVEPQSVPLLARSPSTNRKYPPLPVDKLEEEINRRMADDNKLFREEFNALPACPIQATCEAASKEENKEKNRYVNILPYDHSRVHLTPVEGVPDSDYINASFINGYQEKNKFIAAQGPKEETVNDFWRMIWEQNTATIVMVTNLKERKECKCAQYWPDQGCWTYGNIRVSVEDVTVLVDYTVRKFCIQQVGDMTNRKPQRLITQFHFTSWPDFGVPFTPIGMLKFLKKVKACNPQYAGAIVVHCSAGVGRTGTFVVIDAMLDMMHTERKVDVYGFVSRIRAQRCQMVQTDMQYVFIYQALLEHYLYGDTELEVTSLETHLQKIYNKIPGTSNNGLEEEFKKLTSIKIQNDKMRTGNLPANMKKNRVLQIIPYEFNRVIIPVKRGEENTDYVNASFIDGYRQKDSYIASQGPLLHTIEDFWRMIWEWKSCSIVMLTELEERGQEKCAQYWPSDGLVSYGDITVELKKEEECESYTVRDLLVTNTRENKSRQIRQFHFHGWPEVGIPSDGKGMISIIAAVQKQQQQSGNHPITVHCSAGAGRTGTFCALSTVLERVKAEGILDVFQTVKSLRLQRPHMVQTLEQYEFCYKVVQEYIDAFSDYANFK
# Chain of UniProt O75475 (O75475 whole entry, one chain of several): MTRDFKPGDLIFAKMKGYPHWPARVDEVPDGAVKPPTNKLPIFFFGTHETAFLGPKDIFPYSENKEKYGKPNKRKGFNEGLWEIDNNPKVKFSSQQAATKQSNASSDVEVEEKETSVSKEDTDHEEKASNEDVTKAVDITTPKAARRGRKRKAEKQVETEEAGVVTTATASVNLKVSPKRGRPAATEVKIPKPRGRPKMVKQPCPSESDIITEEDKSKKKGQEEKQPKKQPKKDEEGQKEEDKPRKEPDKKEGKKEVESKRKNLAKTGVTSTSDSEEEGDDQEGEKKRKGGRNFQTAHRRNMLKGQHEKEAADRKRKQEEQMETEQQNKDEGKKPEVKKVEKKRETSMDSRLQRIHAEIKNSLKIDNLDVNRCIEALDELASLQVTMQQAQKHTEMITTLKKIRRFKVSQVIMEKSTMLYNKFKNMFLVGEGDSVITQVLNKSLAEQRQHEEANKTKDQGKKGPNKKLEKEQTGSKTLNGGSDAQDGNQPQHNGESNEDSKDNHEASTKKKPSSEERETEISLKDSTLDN
# Chain of UniProt P10515 (P10515 whole entry): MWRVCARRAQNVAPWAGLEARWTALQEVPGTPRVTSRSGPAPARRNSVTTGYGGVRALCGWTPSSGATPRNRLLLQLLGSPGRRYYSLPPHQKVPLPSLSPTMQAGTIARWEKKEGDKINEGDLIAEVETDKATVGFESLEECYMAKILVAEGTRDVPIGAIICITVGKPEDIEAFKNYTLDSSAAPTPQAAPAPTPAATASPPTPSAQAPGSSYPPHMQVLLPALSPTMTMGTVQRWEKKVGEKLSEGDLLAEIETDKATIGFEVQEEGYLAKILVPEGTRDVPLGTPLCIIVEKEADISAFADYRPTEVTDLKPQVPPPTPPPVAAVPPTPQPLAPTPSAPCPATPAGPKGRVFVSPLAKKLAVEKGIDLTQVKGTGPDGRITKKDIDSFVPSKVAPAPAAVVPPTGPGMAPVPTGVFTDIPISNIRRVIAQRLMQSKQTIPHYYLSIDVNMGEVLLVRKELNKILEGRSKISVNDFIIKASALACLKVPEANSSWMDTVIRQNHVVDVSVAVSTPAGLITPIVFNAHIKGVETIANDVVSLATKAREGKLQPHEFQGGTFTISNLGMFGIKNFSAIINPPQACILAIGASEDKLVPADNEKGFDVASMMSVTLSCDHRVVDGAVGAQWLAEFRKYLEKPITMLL
# Chain of UniProt P17812 (P17812 whole entry): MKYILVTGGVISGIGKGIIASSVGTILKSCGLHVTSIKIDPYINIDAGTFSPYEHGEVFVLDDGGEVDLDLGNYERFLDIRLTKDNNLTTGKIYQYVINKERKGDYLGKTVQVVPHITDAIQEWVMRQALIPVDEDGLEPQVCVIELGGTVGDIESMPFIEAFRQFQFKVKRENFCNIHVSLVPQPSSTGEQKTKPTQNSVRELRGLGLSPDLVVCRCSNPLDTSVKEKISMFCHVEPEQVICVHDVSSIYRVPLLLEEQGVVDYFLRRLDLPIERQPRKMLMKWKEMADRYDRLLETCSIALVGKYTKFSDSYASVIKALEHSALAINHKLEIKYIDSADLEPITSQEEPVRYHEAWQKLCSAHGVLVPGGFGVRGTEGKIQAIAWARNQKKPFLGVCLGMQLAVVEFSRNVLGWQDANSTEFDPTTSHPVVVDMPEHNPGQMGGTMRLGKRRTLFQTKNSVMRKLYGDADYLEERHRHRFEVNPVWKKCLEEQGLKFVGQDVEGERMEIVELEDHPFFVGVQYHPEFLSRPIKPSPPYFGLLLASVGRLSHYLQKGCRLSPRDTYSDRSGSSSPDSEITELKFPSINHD
# Chain of UniProt P56282 (P56282 whole entry): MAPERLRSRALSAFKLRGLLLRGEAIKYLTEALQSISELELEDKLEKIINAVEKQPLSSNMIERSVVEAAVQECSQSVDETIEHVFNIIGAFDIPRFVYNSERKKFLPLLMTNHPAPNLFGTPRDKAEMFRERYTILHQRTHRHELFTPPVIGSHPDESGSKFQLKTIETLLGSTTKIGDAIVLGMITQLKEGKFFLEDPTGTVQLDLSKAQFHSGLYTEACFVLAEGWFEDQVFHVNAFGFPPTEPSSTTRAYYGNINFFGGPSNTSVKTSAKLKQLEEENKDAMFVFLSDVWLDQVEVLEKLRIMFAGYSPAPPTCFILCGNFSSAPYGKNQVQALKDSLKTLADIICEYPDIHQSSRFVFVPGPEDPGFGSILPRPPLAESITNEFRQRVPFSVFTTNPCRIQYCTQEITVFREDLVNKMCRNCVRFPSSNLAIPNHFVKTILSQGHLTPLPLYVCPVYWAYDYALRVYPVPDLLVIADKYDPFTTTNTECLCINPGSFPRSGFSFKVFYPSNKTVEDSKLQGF
Target,NP40-soluble protein abundance (concentration: 1mM),NP40-soluble protein abundance (concentration: 2mM),NP40-soluble protein abundance (concentration: 4mM),NP40-soluble protein abundance (concentration: 6mM),NP40-soluble protein abundance (concentration: 8mM),NP40-soluble protein abundance (concentration: 10mM)
THOP1 (UniProt P52888),0.938 ± 0.036,0.884 ± 0.095,0.924 ± 0.021,0.944 ± 0.034,0.942 ± 0.041,0.921 ± 0.028
UniProt P56282|P56282-3|P56282-2,0.973 ± 0.03,0.933 ± 0.065,0.968 ± 0.026,0.952 ± 0.036,0.942 ± 0.041,0.951 ± 0.045
HIST1H1C (UniProt P16403),1.02 ± 0.05,1.13 ± 0.042,1.07 ± 0.023,1.17 ± 0.06,1.2 ± 0.095,1.54 ± 0.15
POLR1A (UniProt O95602),1 ± 0.017,1 ± 0.086,1.07 ± 0.1,1.08 ± 0.12,1.07 ± 0.14,1.11 ± 0.14
VPS26A (UniProt O75436),0.946 ± 0.045,0.861 ± 0.062,0.895 ± 0.019,0.872 ± 0.032,0.931 ± 0.046,0.829 ± 0.02
UniProt P62805,0.903 ± 0.073,0.951 ± 0.018,0.964 ± 0.046,1.12 ± 0.18,1.25 ± 0.16,1.52 ± 0.25
UniProt P17812,0.932 ± 0.03,0.873 ± 0.06,0.91 ± 0.033,0.96 ± 0.077,0.97 ± 0.04,0.924 ± 0.044
SURF6 (UniProt O75683),1.05 ± 0.056,1.12 ± 0.092,1.1 ± 0.057,1.17 ± 0.095,1.14 ± 0.12,1.22 ± 0.088
UniProt Q02078-2|Q02078-4|Q02078-6|Q02078-5,1.0199 ± 0.0007,1.03 ± 0.017,1.023 ± 0.0072,0.98 ± 0.014,0.9784 ± 0.0097,0.98 ± 0.053
UniProt P62857,0.941 ± 0.041,0.993 ± 0.078,0.919 ± 0.069,0.837 ± 0.071,0.74 ± 0.057,0.847 ± 0.092
UniProt P53384|P53384-2,0.979 ± 0.025,0.969 ± 0.057,1 ± 0.031,0.982 ± 0.022,0.97 ± 0.014,0.96 ± 0.063
UniProt O75475|V9GYT7,1.08 ± 0.028,1.21 ± 0.042,1.24 ± 0.056,1.34 ± 0.057,1.34 ± 0.024,1.37 ± 0.023
DLAT (UniProt P10515),0.959 ± 0.23,0.904 ± 0.2,0.904 ± 0.31,0.877 ± 0.31,0.899 ± 0.27,0.923 ± 0.31
DBT (UniProt P11182),0.977 ± 0.14,1.01 ± 0.12,1.01 ± 0.15,0.999 ± 0.2,0.971 ± 0.14,1.03 ± 0.19
UniProt O75367|O75367-2|O75367-3,1.01 ± 0.066,1 ± 0.055,1.05 ± 0.075,1.15 ± 0.034,1.26 ± 0.092,1.44 ± 0.049
UniProt P62318|P62318-2,1.07 ± 0.086,1.12 ± 0.12,1.19 ± 0.099,1.22 ± 0.017,1.29 ± 0.09,1.32 ± 0.056
UniProt P18433|P18433-2|P18433-3|P18433-4,1.029 ± 0.0089,1.03 ± 0.027,1.03 ± 0.032,0.987 ± 0.023,1.02 ± 0.018,1.03 ± 0.036
PCNA (UniProt P12004),1.008 ± 0.0098,0.998 ± 0.012,0.957 ± 0.012,0.973 ± 0.015,0.951 ± 0.018,0.935 ± 0.024
UniProt Q12872|Q12872-2,1.04 ± 0.04,1.11 ± 0.061,1.12 ± 0.043,1.17 ± 0.097,1.2 ± 0.1,1.33 ± 0.1
UniProt P54619|P54619-3|P54619-2,0.993 ± 0.015,0.871 ± 0.092,0.964 ± 0.035,0.943 ± 0.025,1.01 ± 0.02,0.905 ± 0.045
UniProt P62701,0.95 ± 0.063,0.87 ± 0.091,0.879 ± 0.11,0.873 ± 0.065,0.821 ± 0.071,0.851 ± 0.13
